Screens from PubChem.
NLRP3 yeast inh – NALP3 inhibition in yeast | Yeast reconstituted NLRP3/ASC/caspase-1, beta-gal luminescence, 24 h | inhibition, % at 10 µM | 330,000 compounds, 0.39% hits | AID 2825;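 active means inhibition of 50% or more; inactive means inhibition below 50%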
NALP1 yeast inh – NALP1 inhibition; 280,000 compounds, 0.61% hits; inhibition, % at 10 µM; S. cerevisiae NALP1/ASC/caspase-1 growth, X-gal OD620, 72 h; AID 2071; in the data active means inhibition mostly above about 24%, no sharp cut-off; inactive means mostly below about 32%
PfHsp90 yeast 2 – inhibits growth of yeast expressing Plasmodium falciparum Hsp90 | S. cerevisiae expressing PfHsp90, BacTiter-Glo ATP, 48 h; yeast lacking PDR1 and PDR3 efflux regulators | 310,000 compounds, 0.32% hits | AID 504621 | inhibition, % at 9.4 µM;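 active means every replicate shows inhibition above about 80%, whatever the replicate mean, limit read from the data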
tim23-1 inh – tim23-1 yeast growth inhibition | S. cerevisiae tim23-1 growth, BacTiter-Glo luminescence, 24 h | inhibition, % at 20 µM | 330,000 compounds, 1.3% hits | AID 463212;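 active means growth inhibition of the mutant yeast at or above 50%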;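 further: temperature-sensitive mutant grown at 25 °C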
TIM10 inh – inhibits growth of TIM10 yeast strain | S. cerevisiae TIM10 strain growth, BacTiter-Glo luminescence, 24 h | inhibition, % at 10 µM | 330,000 compounds, 1.4% hits | AID 463195;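 active means inhibition of 40% or more at the single tested concentration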;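 further: wild-type TIM10 isogenic control strain grown at permissive 25 °C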
tim10-1 inh – growth inhibitors of tim10-1 mutant yeast | AID 463190 | inhibition, % at 20 µM | S. cerevisiae tim10-1 ts strain growth, BacTiter-Glo, 24 h | 330,000 compounds, 2.2% hits;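 active means inhibition of at least 40%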;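 further: mutant grown at 25 °C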
tim10-1 conf – tim10-1 yeast growth inhibition, confirmed | inhibition, % at 20 µM | AID 463213 | S. cerevisiae tim10-1 ts strain growth, BacTiter-Glo, 24 h | shares compounds with tim10-1 inh | 7,400 compounds, 56% hits;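 active means inhibition of yeast growth at or above a set limit in either of two repeat tests at 20 µM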;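 further: tim10-1 mutant grown at permissive 25 °C to find synthetic lethal compounds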
tim10 confirm – TIM10 yeast growth inhibition, confirmed | shares compounds with TIM10 inh | S. cerevisiae tim10 strain growth, BacTiter-Glo luminescence, 24 h | inhibition, % at 10 µM | 4,600 compounds, 63% hits | AID 463215;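 active means inhibition of yeast growth at or above a set limit in either of two replicates at 10 µM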; further: this counterscreen used the strain with wild-type TIM10
tim23-1 confirm – tim23-1 yeast growth inhibition, confirmed; inhibition, % at 20 µM; shares compounds with tim23-1 inh; 4,400 compounds, 83% hits; AID 463218; S. cerevisiae tim23-1 growth, BacTiter-Glo luminescence, 24 h;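 active means inhibition above about 39% in either of two replicate wells at 20 µM, limit read from the data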;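 further: temperature-sensitive tim23-1 mutant grown at 25 °C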
Each line names hits and unclear results; the compound was inactive in the other large screens (follow-up assays come after a bar, where shown). Hits are enriched below; roughly 4.1% of the tested compounds scored in any of these assays.

O=Cc1cc(CCC(=O)O)ccc1O	none (no result: PfHsp90 yeast 2)
Cc1cccc(C(=O)O/N=C2/CC3CCC2(C)C3(C)C)c1 (centres undefined)	tim23-1 inh 59, TIM10 inh 65, tim10-1 inh 50 | tim10-1 conf 65 | tim10 confirm 70 | tim23-1 confirm 66
COC(CNS(=O)(=O)c1ccc(S(=O)(=O)N2CCCC2)cc1)OC	none
Cc1ccc(C(=O)O/N=C(\N)Cc2cccs2)c(Cl)c1	tim23-1 inh 91, TIM10 inh 85, tim10-1 inh 69 | tim10-1 conf 63 | tim10 confirm 86 | tim23-1 confirm 87
COc1ccc(N(CC(=O)NC2CCS(=O)(=O)C2)S(=O)(=O)c2ccc(Cl)c(Cl)c2)cc1 (centres undefined)	none (no result: NALP1 yeast inh)
O=C(NC(=S)NC1CCCc2ccccc21)c1ccco1 (centres undefined)	tim23-1 inh 52, TIM10 inh 43, tim10-1 inh 51 | tim10-1 conf 41 | tim10 confirm 43 | tim23-1 confirm 58
N/C(=N\OC(=O)c1ccco1)c1cccc(Br)c1	tim23-1 inh 64, TIM10 inh 61, tim10-1 inh 56 | tim10-1 conf 56 | tim10 confirm 54 | tim23-1 confirm 45
O=C1CN(S(=O)(=O)c2cc(Br)ccc2Br)CCN1	none (no result: NALP1 yeast inh)
Cc1[nH]n(-c2ccccc2)c(=O)c1C(C[N+](=O)[O-])c1ccc(Br)cc1 (centres undefined)	NALP1 yeast inh 65, PfHsp90 yeast 2 122, tim23-1 inh 89, TIM10 inh 49, tim10-1 inh 60 | tim10-1 conf 57 | tim10 confirm 69 | tim23-1 confirm 84
Cc1ccc(/C(N)=N/OC(=O)c2ccc(Cl)cc2Cl)cc1	tim23-1 inh 80, TIM10 inh 88, tim10-1 inh 47 | tim10-1 conf inactive | tim10 confirm inactive | tim23-1 confirm 44
CCN1C[C@@H]2[C@@H]3C(=O)N(Cc4ccccc4)C(=O)[C@@H]3[C@](C)(C1=O)N2C(=O)c1ccc(F)cc1	none (no result: NLRP3 yeast inh, NALP1 yeast inh, tim23-1 inh, TIM10 inh, tim10-1 inh)
COc1ccc(C(=O)/C=C2/Sc3cc4c(cc3N2C)OCO4)cc1	none
CN1C(=O)/C(=C/c2cc(N=Nc3ccccc3)ccc2O)SC1=S	tim23-1 inh 55.3, tim10-1 inh 50.8 | tim10-1 conf 41.2 | tim23-1 confirm 65.2
O=c1cc(-c2ccccc2F)nc(-c2ccccc2F)o1	none (no result: NALP1 yeast inh)
COC(=O)c1cccnc1-n1c(=O)c2cccnc2n(Cc2cccc([N+](=O)[O-])c2)c1=O	none
CCOc1ncccc1C(=O)OCC(=O)NCCCc1ccccc1	none (no result: NALP1 yeast inh)
N#C/C(=C/c1ccc(N2CCCCCC2)o1)c1ccc(F)cc1	tim23-1 inh 60, TIM10 inh 42, tim10-1 inh 62 (no result: NALP1 yeast inh) | tim10-1 conf inactive | tim10 confirm 58 | tim23-1 confirm 69
COc1cc(/C=C/C(=O)N2CCC=CC2=O)cc(OC)c1OC	tim23-1 inh 58.9, TIM10 inh 56.7, tim10-1 inh 57.5 (no result: NALP1 yeast inh) | tim10-1 conf 40.1 | tim10 confirm 45.4 | tim23-1 confirm 54.5
CCOc1ccc(-n2c(=O)c3sccc3n(CC(=O)NC3CCCCC3)c2=O)cc1	none
COc1cc(O)c2c(=O)c3c(OC)c(O)ccc3oc2c1	tim23-1 inh 56, TIM10 inh 42, tim10-1 inh 67 | tim10-1 conf 57 | tim10 confirm 51 | tim23-1 confirm 66
O=C(OCc1nc2ccccc2[nH]1)C12CC3CC(CC(C3)C1)C2	tim23-1 inh 58, tim10-1 inh 58 (no result: PfHsp90 yeast 2) | tim10-1 conf 51 | tim10 confirm inactive | tim23-1 confirm 43
COc1cccc(/C=N/Nc2ncnc3scc(-c4ccccc4)c23)c1OC	TIM10 inh 40, tim10-1 inh 46 | tim10-1 conf 43 | tim10 confirm 31
CCOC(=O)C1=NN(c2ccccc2C)C2=NC(C)=C(C(=O)OC)C(c3cccs3)N12 (centres undefined)	TIM10 inh 42, tim10-1 inh 41 (no result: PfHsp90 yeast 2) | tim10-1 conf inactive | tim10 confirm inactive
Cc1cc(NC(=O)c2nn(C)c(C)c2Br)no1	none
COc1cccc(NC(=O)Nc2ccc(C(C)(C)C)cc2)c1	tim23-1 inh 58.0, TIM10 inh 49.0, tim10-1 inh 57.1 | tim10-1 conf 45.6 | tim10 confirm 60.0 | tim23-1 confirm 74.7
O=[N+]([O-])c1ccc(NC(=S)NCCc2ccccc2)cc1	tim23-1 inh 52, TIM10 inh 59, tim10-1 inh 67 | tim10-1 conf 57 | tim10 confirm 52 | tim23-1 confirm 69
CC(C)c1ccc(/C=c2\sc3nc(-c4ccncc4)nn3c2=O)cc1	TIM10 inh 44, tim10-1 inh 49 | tim10-1 conf 30 | tim10 confirm inactive
COc1ccc(/C(N)=N/OC(=O)c2cccs2)cc1	tim23-1 inh 71, TIM10 inh 63, tim10-1 inh 43 | tim10-1 conf 60 | tim10 confirm 68 | tim23-1 confirm 88
Cc1ccc(NC(=S)NC(=O)C2CC2)cc1Cl	tim23-1 inh 61.1, tim10-1 inh 48.5 | tim10-1 conf inactive | tim23-1 confirm 49.0
COc1ccc(-c2nc(-c3cccs3)c(-c3cccs3)[nH]2)cc1O	tim23-1 inh 73.9, tim10-1 inh 52.3 (no result: PfHsp90 yeast 2) | tim10-1 conf 33.9 | tim23-1 confirm 71.3
COc1cccc(NC(=O)CC2C(=O)NC3CCCCC3N2C(=O)c2ccccc2)c1 (centres undefined)	none
COc1ccc(N2CCN(C(C)C(=O)N3CCCC3)CC2)cc1 (centres undefined)	none
CCOc1ccc(N2C(=O)CC(N(Cc3ccco3)C(C)=O)C2=O)cc1 (centres undefined)	none
Fc1ccc(-n2cc(-c3ccccc3)c3c(=S)nc[nH]c32)cc1	tim23-1 inh 65.3, tim10-1 inh 63.1 | tim10-1 conf inactive | tim23-1 confirm inactive
O=c1[nH]n(-c2ccccc2)c(=O)cc1Cl	none (no result: NLRP3 yeast inh, NALP1 yeast inh, tim23-1 inh, TIM10 inh, tim10-1 inh)
NNc1nc(-c2ccccc2)cc(-c2ccccc2O)n1	tim23-1 inh 55, TIM10 inh 48, tim10-1 inh 44 | tim10-1 conf 47 | tim10 confirm 42 | tim23-1 confirm 59
CCCCNC(=O)c1sc2ncnc(N3CCc4ccccc4C3)c2c1C	tim23-1 inh 54.8, TIM10 inh 43.2, tim10-1 inh 47.5 (no result: PfHsp90 yeast 2) | tim10-1 conf 34.8 | tim10 confirm 36.2 | tim23-1 confirm 51.1
COc1cccc(CN(C)C(=O)c2cc(COc3ccc(-n4cncn4)cc3)on2)c1	tim23-1 inh 50.6, tim10-1 inh 40.9 | tim10-1 conf 30.1 | tim23-1 confirm inactive
COc1ccc(C)cc1NC(=O)C(c1ccccc1)N1CCN(CC(=O)NC2CC2)CC1 (centres undefined)	none (no result: NALP1 yeast inh, PfHsp90 yeast 2)
